Inconclusive results are not listed. Values without a mark were called inactive. Activity calls are given as the source filed them. The call rests on the fitted dose curve; in most records, active means well fitted inhibition curve with a large enough effect; inconclusive means small, poorly fitted or top-dose-only effect; inactive means flat fitted curve, though single readings scatter.
Assays:
Assay in all cases: Cytotoxic Profiling of Annotated Libraries Using Quantitative High-Throughput Screening (AID 1296008); further: nearly all actives have a fitted effect of over 60% in size
Settings in all cases: Five cell lines viability, CellTiter-Glo ATP luminescence, 48-72 h; max response: active compounds read low
CRL-7250 = system: CRL-7250
In short: (§1)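 Cells exposed to compounds for 48 or 72 hr at 37 degrees Celsius. Viability read as ATP-coupled luminescence with CellTiter-Glo after 10 min at room temperature.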

HEK293 = system: HEK293
In short: as §1

HaCat = system: HaCat
In short: as §1

KB-3-1 = system: KB-3-1
In short: as §1
On the % scale 0 is the no-effect control and ±100 the full control effect; potency means the concentration at half of the fitted maximal effect.

`OC[C@]1(O)OC[C@@H](O)[C@H](O)[C@@H]1O` was tested, and the max response (CRL-7250) was -7.2%, the outcome (HEK293) was “inactive” and the max response (HaCat) was -0.702%.

With `CCCC(CCC)(C(=O)OCC)C(=O)OCC` the max response (CRL-7250) was -5.21%, the max response (HEK293) was 2.87% and the outcome (HaCat) was “inactive”.

`CCCCCCCC(=O)[O-].CCCCCCCC(=O)[O-].[Zn+2]` was tested, and the max response (CRL-7250) was -4.35%, the max response (HEK293) was -2.75% and the outcome (HaCat) was “inactive”.

For `CCOC(=O)Oc1ccc(CCNC(=O)[C@H](CCSC)NC(C)=O)cc1OC(=O)OCC`, the outcome (CRL-7250) was “inactive”, the max response (HEK293) was -13% and the max response (HaCat) was -20.7%.

`Cn1c(=O)c2c(ncn2CC(=O)O)n(C)c1=O` showed a max response (CRL-7250) of -0.788%, a max response (HEK293) of -8.26% and a max response (HaCat) of -42.3%.

In the case of `Cc1cc2nc3ccc(=[N+](C)C)cc-3sc2cc1N`, the Potency (CRL-7250) is reported as 9.44 µM (active), the Potency (HEK293) is reported as 0.422 µM (active) and the Potency (HaCat) is reported as 6.68 µM (active).

`CCCCOC(=O)CCCCCCCCC(=O)OCCCC` gave a max response (CRL-7250) of 0.0544%, a max response (HEK293) of 1.21% and a max response (HaCat) of -1.87%.

With `N#CC1(c2ccc(F)cc2)CCC(=O)CC1` the max response (CRL-7250) was -2.26%, the max response (HEK293) was -11.6% and the outcome (HaCat) was “inactive”.

`CO[C@@]1(NC(=O)CSC[C@@H](N)C(=O)O)C(=O)N2C(C(=O)O)=C(CSc3nnnn3C)CS[C@@H]21` was tested, and the max response (CRL-7250) was 1.25%, the outcome (HEK293) was “inactive” and the outcome (HaCat) was “inactive”.

With `O=C(c1ccco1)N1CCNCC1` the max response (CRL-7250) was -10.9%, the outcome (HEK293) was “inactive” and the outcome (HaCat) was “inactive”.

`CC(Oc1c(Cl)cccc1Cl)C1=NCCN1` (stereo not drawn) was tested, and the max response (CRL-7250) was -2.82%, the max response (HEK293) was 4.99% and the outcome (HaCat) was “inactive”.

`O=C(O)c1cn(C2CC2)c2cc(Cl)c(F)cc2c1=O` was tested, and the outcome (CRL-7250) was “inactive”, the max response (HEK293) was -5.06% and the outcome (HaCat) was “inactive”.

`CCOc1ncc(F)c(=O)[nH]1` was tested, and the outcome (CRL-7250) was “inactive”, the max response (HEK293) was -0.0366% and the outcome (HaCat) was “inactive”.

Work on `C[N+](C)(CCOc1ccccc1)Cc1cccs1` yielded a max response (CRL-7250) of -3.68%, a max response (HEK293) of -16.4% and a max response (HaCat) of 2.51%.

Compound `O=C(O)CCC(=O)OC[C@@H](NC(=O)C(Cl)Cl)[C@H](O)c1ccc([N+](=O)[O-])cc1` has a max response (CRL-7250) of -4.73%, a max response (HEK293) of -21.8% and a max response (HaCat) of 0.154%.

In the case of `CC(C)CCCC(C)NCCC(C)C` (stereo not drawn), the max response (CRL-7250) is reported as -5.37%, the max response (HEK293) is reported as -7.84% and the max response (HaCat) is reported as 3.37%.

`CCCc1ncc(C(=O)O)s1` was tested, and the max response (CRL-7250) was -9.12%, the max response (HEK293) was 4.41% and the outcome (HaCat) was “inactive”.

For `CN1Cc2cc(C(=O)N3CCC(C4CCNCC4)CC3)ccc2N[C@@H](CC(=O)O)C1=O`, the max response (CRL-7250) was -4.04%, the max response (HEK293) was -1.55% and the outcome (HaCat) was “inactive”.

With `CC(CCc1ccc2c(c1)OCO2)NN` (stereo not drawn) the max response (CRL-7250) was -8.5%, the outcome (HEK293) was “inactive” and the max response (HaCat) was 2.43%.

`CN1CCN(N)CC1` was tested, and the max response (CRL-7250) was -18.2%, the outcome (HEK293) was “inactive” and the max response (HaCat) was 1.4%.

With `CCOC(=O)NNc1ccc(N(CC)CC(C)O)nn1` (stereo not drawn) the max response (CRL-7250) was 2.28%, the outcome (HEK293) was “inactive” and the outcome (HaCat) was “inactive”.

Compound `Cc1sccc1Br` has a max response (CRL-7250) of -9.55%, a max response (HEK293) of -4.49% and a max response (HaCat) of 1.43%.

In the case of `C[N+]1(C)CCC(OC(=O)C(O)(c2ccccc2)C2CCCC2)C1` (stereo not drawn), the max response (CRL-7250) is reported as 2.29%, the max response (HEK293) is reported as -9.88% and the outcome (HaCat) is reported as “inactive”.

For `OC1(c2ccc(Cl)cc2)CCNCC1`, the max response (CRL-7250) was -0.911%, the outcome (HEK293) was “inactive” and the outcome (HaCat) was “inactive”.

With `CCCCCCOC(=O)NC(=N)c1ccc(NCc2nc3cc(C(=O)N(CCC(=O)OCC)c4ccccn4)ccc3n2C)cc1` the max response (CRL-7250) was 2.91%, the Potency (HEK293) was 10.6 µM (active) and the outcome (HaCat) was “inactive”.

`COc1ccc2c(c1)CCCC2=O` was tested, and the max response (CRL-7250) was -5.59%, the max response (HEK293) was -10.4% and the outcome (HaCat) was “inactive”.

For `C/C(=N/NC(=O)c1ccncc1)C(=O)O`, the max response (CRL-7250) was 0.746%, the max response (HEK293) was 2.14% and the outcome (HaCat) was “inactive”.

In the case of `CCCCC(O)/C=C(C)/C=C/C=C/C(=O)N1CCCC1=O` (stereo not drawn), the max response (CRL-7250) is reported as 0.43%, the max response (HEK293) is reported as 1.86% and the outcome (HaCat) is reported as “inactive”.

With `Cc1ccc(-c2ccccc2C#N)cc1` the max response (CRL-7250) was 2.16%, the outcome (HEK293) was “inactive” and the outcome (HaCat) was “inactive”.

In the case of `CCCCC(CC)CNC(=O)CC(C)OC(=O)CCC(=O)O` (stereo not drawn), the max response (CRL-7250) is reported as -4.08%, the max response (HEK293) is reported as 1.54% and the outcome (HaCat) is reported as “inactive”.

With `Cc1cccc(C)c1NC(=O)c1ccc(N)cc1` the max response (CRL-7250) was -0.144%, the max response (HEK293) was -2.32% and the outcome (HaCat) was “inactive”.

In the case of `CCOCCn1c(C2CCN(CCc3ccc(C(C)(C)C(=O)O)cc3)CC2)nc2ccccc21`, the max response (CRL-7250) is reported as -0.215%, the max response (HEK293) is reported as -1.51% and the outcome (HaCat) is reported as “inactive”.

For `O=C1c2ccccc2CCc2ccccc21`, the max response (CRL-7250) was 2.21%, the max response (HEK293) was -2.77% and the outcome (HaCat) was “inactive”.

`N=C(N)c1ccc(OCCCOc2ccc(C(=N)N)cc2)cc1` was tested, and the max response (CRL-7250) was 2.23%, the Potency (HEK293) was 7.5 µM (active) and the outcome (HaCat) was “inactive”. The max response (KB-3-1) was -29%.

Reference: PubChem BioAssay (NCATS)
